# Sm TGR block: qHTS Assay for the Inhibitors of Schistosoma Mansoni Peroxiredoxins. Schistosoma mansoni thioredoxin glutathione reductase (TGR), Q962Y6. purified TGR, DTNB reduction, TNB absorbance 405 nm. Potency, µM (top dose mostly 114 µM), for inactives: top-dose activity change, negative = inhibition, hits mostly inhibitors. hit rate 3% among 360,000. AID 485364, 2010; active means well fitted inhibition curve with a large enough effect; inconclusive means small, poorly fitted or top-dose-only effect; inactive means no such curve, though single readings can be large or run the other way; further: nearly all actives have a fitted effect of over 60% in size
#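 TGR 20 nM + NADPH 100 uM (dispensed conc.), cpd preinc 15 min RT; start with NADPH (500 uM addition) then DTNB (15 mM addition). Kinetic TNB absorbance, 405 nm filter. Four-parameter Hill fit across titration.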
# FMDV inh: High Throughput Screening for Foot and Mouth Disease Virus Antivirals; FMDV antiviral cell-based qHTS; hit rate 1.2% among 410,000; Potency, µM (titrated, usually from 57.9 µM), without a hit: at the highest dose activity change, negative = inhibition, hits mostly inhibitors; calls by dose curve; tested in HEK293T cells; further: read-out not given here; nearly all actives have a fitted effect of over 45% in size
# MARV entry inh: qHTS for inhibitors of binding or entry into cells for Marburg Virus | Marburg virus pseudotyped entry inhibition, cell reporter | Potency, µM (top dose mostly 37.8 µM), for the others: at the highest dose activity change, negative = inhibition, usual class: inhibitors | hit rate 1.8% among 300,000 | AID 540276, 2011; calls by dose curve; tested in HEK293 cells
# VACV mCherry inh: qHTS for Stage-Specific Inhibitors of Vaccinia Orthopoxvirus: mCherry Reporter Primary qHTS | Vaccinia virus mCherry reporter infection, fluorescence | Potency, µM (titrated, usually from 36.5 µM), for inactives: at the highest dose activity change, negative = inhibition, actives largely listed as inhibitors | AID 720579, 2013 | hit rate 0.63% among 310,000; calls by dose curve; tested in A549 cells; further: nearly all actives have a fitted effect of over 35% in size
# Lassa entry inh: qHTS for Inhibitors of binding or entry into cells for Lassa Virus; Lassa virus pseudotype entry inhibition, cell reporter; Potency, µM (series often up to 37.9 µM), for inactives: at the top dose activity change, negative = inhibition, hits mostly inhibitors; hit rate 1.2% among 300,000; AID 540256, 2011; calls by dose curve; tested in HEK293 cells; further: nearly all actives have a fitted effect of over 50% in size
# VACV Venus inh: qHTS for Stage-Specific Inhibitors of Vaccinia Orthopoxvirus: Venus Reporter Primary qHTS. Vaccinia virus Venus reporter expression, fluorescence. Potency, µM (top dose mostly 36.5 µM), without a hit: at the highest dose activity change, negative = inhibition, most hits filed as inhibitors. hit rate 0.46% among 330,000; calls by dose curve; tested in A549 cells; further: nearly all actives have a fitted effect of over 30% in size
# Numbers without * were called inactive; i = inactive; ? = inconclusive; · = not tested or not shown; [ ] = remark or other dose. Shown are actives, neighbours in structure and some others; about 5.4% of the full set was active somewhere. On the % scale 0 is the no-effect control and ±100 the full control effect; potency means the concentration at half of the fitted maximal effect.
SMILES,Sm TGR block,FMDV inh,MARV entry inh,VACV mCherry inh,Lassa entry inh,VACV Venus inh
Cc1cc(NC(=O)c2cccnc2)cc(-c2nc3cc(Cl)ccc3o2)c1O,1%,-18%,3%[46.1 µM],-14%,0%[46.1 µM],3%
COc1ccc(C(c2c(NC(=O)c3ccccc3)sc(C)c2C)N2CCN(CCO)CC2)cc1 (configuration not stated),-3%,-19%,?,-4%,?,5%
C=C[C@H]1CN2CC[C@H]1C[C@H]2[C@H](OC(=O)OCC)c1ccnc2ccc(OC)cc12,·,-15%,·,-17%,·,-14%
CC(C)CCC(CCN1CCCC1)c1ccc2c(c1)OCO2 (configuration not stated),5%,-16%,?,-45%,-10%,-11%
COc1ccc(NC(=O)NC(C)c2c(-n3cccc3)sc3c2CCN(C)C3)c(OC)c1 (configuration not stated),-2%,4%,·,-22%,-1%[46.1 µM],-27%
CCc1ccc(NC(=O)C2CCN(S(=O)(=O)c3c(C)noc3/C=C\c3ccc(OC)cc3)CC2)cc1,10%,?,?,-10%,29%[46.1 µM],-16%
COc1cccc(C(=O)N(Cc2cc3ccc(C)cc3nc2N(C)C)C2CC2)c1OC,·,-11%,·,-16%,·,-4%
CC1=C(C(=O)OC(C)C)C(c2ccncc2)n2ncnc2N1 (configuration not stated),-5%,-15%,3%,·,4%,-9%
Cc1c(Cl)cccc1NC(=O)CNC(=O)CCS(=O)(=O)c1ccc(F)cc1,45µM*,-5%,·,·,·,·
COc1ccc(Cl)cc1-n1c(/C=C/c2cccc3ccccc23)nc2ccccc2c1=O,7%,-22%,·,-20%,9%[46.1 µM],-19%
Nc1ccc2oc(-c3ccccc3Cl)cc(=O)c2c1O,-19%,65%,-5%,0.79µM*,2%,0.89µM*
COc1cc(NC(=O)c2cc(C(C)C)on2)c(OC)cc1Cl,8%,-8%,15µM*,-4%,?,-4%
Cc1cccc(NS(=O)(=O)c2cc(C(=O)OCC(=O)Nc3cc(C)on3)ccc2C)c1,1%,33%,?,·,?,·
O=C(N/N=C/c1cccs1)c1ccccn1,-4%,21%,15%,-14%,-3%,-8%
COc1c(CC(=O)c2cc3c(cc2O)OC(C)(C)C(O)C3)ccc2c1C=CC(C)(C)O2 (configuration not stated),·,0%,·,i,·,-9%
COc1ccc(-n2ccc(-c3sc(NCc4cc(OC)c5c(c4)OCO5)nc3C)n2)cc1,·,-24%,·,-16%,·,-10%
CC1(C)NC(C(=O)O)Cc2c1[nH]c1ccccc21 (configuration not stated),40µM*,-14%,5%[46.1 µM],1%,2%,2%
CCCCOc1cccc(C2c3c(-c4cc(C)ccc4O)n[nH]c3C(=O)N2CCOC)c1 (configuration not stated),8%,-23%,?,-26%,?,-26%
C/C=C(\C)C(=O)OC1[C@H](OC(C)=O)C2(CO)C(CC1(C)C)C1=CCC3C4(C)CCC(O[C@@H]5O[C@H](C(=O)O)[C@@H](O[C@@H]6O[C@H](CO)[C@@H](O)[C@H](O)[C@H]6O)[C@H](O)[C@H]5O[C@H]5O[C@H](CO)[C@@H](O)[C@H](O)[C@H]5O)[C@](C)(CO)C4CCC3(C)[C@]1(C)C[C@H]2O (some centres not stated),·,28µM*,·,?,·,?
COC(=O)C1=C2C=CCCN2C(=O)NC1c1ccccc1 (configuration not stated),·,·,-17%[14.2 µM],·,·,·
Cc1ccc(/C(N)=N/OC(=O)c2ccc(Cl)cc2Cl)cc1,-2%,-54%,7.1µM*,i,?,-10%
Cc1ccc(C(=O)Oc2oc(-c3ccco3)nc2C=Nc2ccccc2)cc1,2.5µM*,·,-5%,·,·,·
O=C(CCCN1C(=O)/C(=C/c2ccccc2)SC1=S)Nc1ccc(C(=O)O)c(O)c1,-1%,27%,15%[46.1 µM],i,-19%,-9%
CS(=O)(=O)c1ccc(-c2sc3ccccc3c2C(=O)N2CCN(c3ccc(F)cc3)CC2)cc1,·,40%,·,?,·,-10%
O=C(Nc1cccnc1)Nc1cccc(F)c1,-20%,20%,·,·,·,·
SMILES,Sm TGR block,FMDV inh,MARV entry inh,VACV mCherry inh,Lassa entry inh,VACV Venus inh
Brc1cccc(C2Nc3cccc4cccc(c34)N2)c1,11µM*,-14%,-1%[46.1 µM],i,21%[46.1 µM],-8%
Cc1nc2c(cnn2-c2ccccc2Cl)c(=O)n1-c1ccc(C(C)C)cc1,3%,?,15µM*,-16%,9.2µM*,0%
CC1OC23CCCCC2C(C#N)(C(=N)O3)C1(C#N)C#N (configuration not stated),?,10%,1%,·,3%,·
COCCCNC(=O)CS(=O)(=O)Cc1nc(-c2ccccc2C)oc1C,50µM*,-18%,·,-18%,·,-15%
COc1cccc2c1C(=N)c1c(O)c3c(c(O)c1C2=O)CC(O)(C(C)=O)CC3OC1CC(N)C(O)C(C)O1 (configuration not stated),·,?,0.35µM*,150%,0.63µM*,?
COC(=O)c1cc(NC(=O)c2cc(-c3ccc(C(F)(F)F)cc3)oc2C(F)(F)F)ccc1N1CCOCC1,-1%,?,11µM*,-17%,?,-14%
CC12CCC(C(=O)N(CSC(=S)N/N=C\c3ccccc3O)C1=O)C2(C)C (configuration not stated),20µM*,1%,-30%[46.1 µM],·,?,-18%
CCC1CCCCN1c1ccc([N+](=O)[O-])cc1/C=N/NC(=O)Cn1c2ccccc2c(=O)c2ccccc21 (configuration not stated),-5%,-18%,0.89µM*,-16%,-4%,-15%
Cc1cc(SCNC(=O)c2ccccc2)ncn1,14µM*,·,6%,-11%,-10%,-6%
O=C(/C=C/c1ccc([N+](=O)[O-])cc1)/C=C/c1ccco1,4.5µM*,·,·,·,·,·
CCN(c1ccccc1)S(=O)(=O)c1cc(C(=O)Nc2ccc(Br)cc2)ccc1F,7%,18µM*,?,14µM*,12µM*,13µM*
COc1ccc(NC(=O)CC2C(=O)N(c3ccc(OC)cc3)C(=O)N2C2CCCCC2)cc1 (configuration not stated),56µM*,-5%,12%[46.1 µM],3%,?,0%
N=c1c2c(-c3ccccc3)c(-c3ccccc3)n(Cc3ccco3)c2ncn1CCCN1CCOCC1,1%,-14%,7.1µM*,-24%,-8%,?
CCn1c(C(=O)NCc2ccc(F)cc2)cc2oc3ccccc3c21,10%,0%,3.5µM*,-16%,?,10%
Cc1ccc(CS(=O)(=O)c2ncc(Cl)c(C(=O)Nc3nc4ccc(F)cc4s3)n2)cc1,-10%,?,-8%[46.1 µM],?,?,?
CCOc1ccc(NC(=O)CSc2nnc(CNC(=O)C34CC5CC(CC(C5)C3)C4)n2CC)cc1,-13%,-15%,-6%[46.1 µM],1%,-10%[46.1 µM],-6%

# Assay outcomes deposited in PubChem BioAssay by National Center for Advancing Translational Sciences (NCATS).
